This is an account of results in PubChem BioAssay (EPA / NIEHS).

More than one record can exist for a structure, and the calls need not agree. The source made the active and inactive calls. The calls were made as follows: active = hit-call score of the fitted dose curve at least 0.9, where 1 is the maximum; inactive = score below 0.9.

Read-out in the experiment: Interleukin-1 alpha (IL1a), IL1A (gene 3552)
Nature of the experiment: BSK_LPS_IL1a: BioMAP Diversity Plus: LPS Assay for Interleukin-1 alpha (IL1a) Biomarker Activity (AID 2283080). The following applies: primary human HUVEC with PBMC; actives raise or lower the signal. The protocol:
BSK_LPS is a cell-based, multiplexed-readout assay that uses umbilical vein endothelium and peripheral blood mononuclear cells, a human vascular primary cell co-culture, with measurements taken at 24 hours after chemical dosing in a 96-well plate.BSK_LPS_IL1a is an assay component measured in the BSK_LPS assay. It measures IL-a antibody related to regulation of gene expression using ELISA technology.Data from the assay component BSK_LPS_IL1a was analyzed into 1 assay endpoint. This assay endpoint, BSK_LPS_IL1a, was analyzed with bidirectional fitting relative to DMSO as the negative control and baseline of activity. Using a type of binding reporter, gain or loss-of-signal activity can be used to understand changes in the signaling as they relate to the gene IL1A. Furthermore, this assay endpoint can be referred to as a primary readout, because this assay has produced multiple assay endpoints where this one serves a signaling function. To generalize the intended target to other relatable targets, this assay endpoint is annotated to the cytokine intended target family, where the subfamily is interleukins.
The levels of cell surface (or secreted, indicated by the prefix "s") biomarker endpoints were measured by ELISA. Overt cytotoxicity to cells in confluent adherent cultures (all systems other than the BT system) was assessed by measuring total protein levels using sulforhodamine B (SRB) staining in parallel cultures at the time of biomarker measurements, indicated as SRB endpoints. For proliferation assays for adherent cell types, individual cell types are cultured at sub-confluence and relative cell numbers quantified by SRB staining at time points optimized for each system (48 h: 3C and CASM3C systems; 72 h: BT and HDF3CGF systems; 96 h: SAg system). SRB was performed by staining cells with 0.1% SRB after fixation with 10% TCA and reading wells at 560 nm.Viability and proliferation of PBMC (T cells) was quantified by Alamar Blue reduction for the SAg and BT systems. For PBMC viability (referred to as PBMC Cytotoxicity within the assay endpoint names), cells were plated (75,000/well in a 96-well plate) and then chemical samples added for 1 h before addition of activators, SEB and TSST-1 (20 ng/mL final concentration each). Cells were incubated for 90 h. Then, Alamar Blue (20 uL/well) (Invitrogen, Cat DAL1100) was added for 6 h, and the plates were read with a fluorescence microplate reader at 546/580 nm (excitation/emission). For PBMC proliferation, cells were plated and activated as above but incubated for only 16 h prior to addition of Alamar Blue. Plates were read after 6 h.
On to `Oc1cccc2ccccc12`, for which the result was inactive. `CCCCC(CC)COC(=O)C=Cc1ccc(OC)cc1` (stereo not drawn): the outcome was inactive.

`CCC(C)=NO`: the result was inactive. As to `C1CN(CCOCCN2CCOCC2)CCO1`, the outcome was inactive. As to `COc1ccccc1Oc1c(NS(=O)(=O)c2ccc(C(C)(C)C)cc2)nc(-c2ncccn2)nc1OCCO`, the outcome was inactive and the AC50 (usually the concentration giving half of the maximal activity seen) was 10.4 µM (active). For the compound `CCCCCCCCCCCCCCCCCC[N+](C)(C)C`, the AC50 was 1.22 µM (active). Take `CN(C)CCC(c1ccc(Cl)cc1)c1ccccn1` (stereo not drawn): the outcome was inactive.

On to `Cc1c(C(N)=O)cc([N+](=O)[O-])cc1[N+](=O)[O-]`, for which the result was inactive. For the compound `O=[N+]([O-])c1cc(S(=O)(=O)Nc2ccccc2)ccc1Nc1ccccc1`, the result was inactive. Consider `CC(C)CC(=O)CC(C)CC(C)C` (stereo not drawn), for which the AC50 was 35 µM (active). As for `CC[N+](CC)(CC(=O)Nc1c(C)cccc1C)Cc1ccccc1`, the result was inactive. Same read-out and setting: under `Cc1cc(-n2nc3ccc(Cl)cc3n2)c(O)c(C(C)(C)C)c1` stands “inactive”; under `Sc1nc2ccccc2s1`, “inactive”; under `CCCCCCC(O)CCCCCCCCCCC(=O)OC` (stereo not drawn), “inactive”.

As for `CC[N+](CC)(CC(=O)Nc1c(C)cccc1C)Cc1ccccc1` (tested in a mixture with another compound), the result was inactive. Same read-out and setting: then `CN(C)Cc1cc(C(C)(C)C)c(O)c(C(C)(C)C)c1`, with “inactive”; and `COc1ccc(C(=O)c2ccccc2O)c(O)c1`, with “inactive”.

`CCCCCCCCCC/C=C/C1CC(=O)OC1=O` (stereo not drawn): the result was inactive. For the compound `Cc1cccnc1`, the outcome was inactive. Turning to `CN(C)c1ccc(C(c2ccccc2)c2ccc(N(C)C)cc2)cc1`, the AC50 was 34.7 µM (active). Regarding `COC(=O)/C=C\C(=O)OC`, the outcome was inactive. For the compound `CCCCCCCCCCC1CO1` (stereo not drawn), the AC50 was 31.8 µM (active). With `CCC[Si](OC(C)=O)(OC(C)=O)OC(C)=O`, the outcome was inactive. `O=C(C(=O)c1ccccc1)c1ccccc1`: the outcome was inactive. As to `COc1cc(CNC(=O)CCCC/C=C/C(C)C)ccc1O`, the result was inactive. In the case of `OC(C(F)(F)F)(C(F)(F)F)C(O)(C(F)(F)F)C(F)(F)F`, the outcome was inactive. Turning to `CC(C)C1OCCN1CCOC(=O)NCCCCCCNC(=O)OCCN1CCOC1C(C)C` (stereo not drawn), the result was inactive.
